In all, about 33,000 sequences were measured (“e-score”: median about -0.053, highest 2% from about 0.38 on). The sample as a whole holds a higher share of the highest values than the screen did.
Molecular target: T1, SIX1 homeodomain (reference allele) (human, UniProt Q15475 108-198)
T1 sequence: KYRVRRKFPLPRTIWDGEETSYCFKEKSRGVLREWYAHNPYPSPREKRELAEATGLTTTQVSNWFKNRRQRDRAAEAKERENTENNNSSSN
Assay: universal protein binding microarray; Universal all-10-mer PBM (8x60K, AMADID 030236), 300 nM GST-tagged protein, Alexa Fluor 488 anti-GST; buffer, salt, pH and temperature not stated (as in Berger); high values mean tight binding
Conditions: protein: ivt; tags: N-terminal GST; dsDNA, one strand shown
In short: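 Homeodomains fused to GST were made by in vitro transcription/translation and measured by anti-GST western blot with a recombinant GST standard curve. At 300 nM final concentration, they were applied in duplicate to universal 'all 10-mer' protein binding microarrays (8×60K format).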

Point of comparison: CGATCCTA, binding signal 0.299 ± 0.00788 E-score. Against it:
- ATAGATAG — lower, 0.167 ± 0.0369 E-score
- ACAGATAT — within error, 0.356 ± 0.0703 E-score
- ATAGATCC — within error, 0.302 ± 0.00993 E-score
- ATAGATAT — higher, 0.389 ± 0.0559 E-score
- ATAGATAC — higher, 0.393 ± 0.0221 E-score
- ATCACCTA — lower, 0.232 ± 0.0325 E-score
- AGACGATA — higher, 0.363 ± 0.0344 E-score
- ATATCTTC — within error, 0.365 ± 0.0612 E-score
- CCGTCTCA — within error, 0.268 ± 0.0487 E-score
- CAGTATTA — within error, 0.295 ± 0.0164 E-score
- TACTATCA — within error, 0.325 ± 0.0557 E-score
- TAGTATAA — lower, 0.199 ± 0.033 E-score
- CAGTATGA — lower, 0.151 ± 0.0873 E-score
- TAGTATCA — higher, 0.457 ± 0.0196 E-score
- AAGTATAA — within error, 0.184 ± 0.123 E-score
- AAGTATCA — higher, 0.461 ± 0.0304 E-score
- CAGTATCA — higher, 0.465 ± 0.0101 E-score
- GAGTATCA — higher, 0.47 ± 0.0248 E-score
- GAGTATAA — within error, 0.179 ± 0.136 E-score
- AAGTATCT — within error, 0.266 ± 0.102 E-score
- GAGTATTA — within error, 0.261 ± 0.103 E-score
- ATCCCGCC — lower, 0.27 ± 0.00284 E-score
- GGATAATA — within error, 0.328 ± 0.0761 E-score
- ATAGGGTG — lower, 0.161 ± 0.00687 E-score
- ATCATTGC — lower, 0.244 ± 0.0146 E-score
- AGTTGGTG — lower, 0.191 ± 0.00358 E-score
- AAGACGAT — lower, 0.17 ± 0.0796 E-score
- ATCCTCGG — lower, 0.23 ± 0.0328 E-score
- CAGTATCG — higher, 0.4353 ± 0.00267 E-score
- CACTATCC — within error, 0.295 ± 0.013 E-score
- CAGTATAC — within error, 0.295 ± 0.0256 E-score
- AAGTATCG — within error, 0.369 ± 0.0877 E-score
- CAGTATAG — lower, 0.178 ± 0.0386 E-score
- CAGTATCC — higher, 0.39 ± 0.0154 E-score
- GGATTACC — within error, 0.271 ± 0.0437 E-score
- CTCTCCCC — lower, 0.164 ± 0.0775 E-score
- ATCACCTG — higher, 0.33 ± 0.0102 E-score
- GGATCCAC — within error, 0.317 ± 0.0719 E-score
- AGATCCTA — lower, 0.2149 ± 0.00162 E-score
- GGATCCAA — higher, 0.41 ± 0.0258 E-score
- AGATCCAA — lower, 0.204 ± 0.00278 E-score
- GGATCCTA — higher, 0.377 ± 0.0205 E-score
- CCGAAACC — lower, 0.185 ± 0.0211 E-score
- AAGAGGAT — lower, 0.212 ± 0.00759 E-score
- CGTAGTGA — lower, 0.182 ± 0.0165 E-score
- CAGGACAC — lower, 0.187 ± 0.0771 E-score
- AGATATGG — higher, 0.335 ± 0.0142 E-score
- GAATATCA — within error, 0.366 ± 0.0771 E-score
- AGAGATCT — lower, 0.198 ± 0.0724 E-score
- CGCTATCA — within error, 0.34 ± 0.0391 E-score
- AAATATCT — lower, 0.157 ± 0.0748 E-score
- GGCTATCA — higher, 0.392 ± 0.0544 E-score
- GGATATGA — higher, 0.356 ± 0.0113 E-score
- AGATATTG — within error, 0.311 ± 0.0669 E-score
- AGATATCG — higher, 0.434 ± 0.0383 E-score
- AGATATCT — within error, 0.385 ± 0.082 E-score
- AGCTATCA — within error, 0.313 ± 0.116 E-score
- GGATATCA — higher, 0.487 ± 0.00885 E-score
- ATCACCGG — within error, 0.291 ± 0.0263 E-score
- ACACGGTA — lower, 0.188 ± 0.0434 E-score
- GGATCGCC — within error, 0.342 ± 0.0494 E-score
- TATAGCGA — lower, 0.164 ± 0.0391 E-score
- ATCCATCG — lower, 0.246 ± 0.0374 E-score
- ACATAGTA — lower, 0.205 ± 0.029 E-score
- CTACTATA — lower, 0.153 ± 0.00888 E-score
- ACACCACG — within error, 0.263 ± 0.0526 E-score
- TGATATAA — within error, 0.297 ± 0.032 E-score
- TGATATCA — higher, 0.48 ± 0.0111 E-score
- AGATATCA — higher, 0.451 ± 0.0439 E-score
- AGATATTC — lower, 0.219 ± 0.06 E-score
- CGATATCA — higher, 0.444 ± 0.0437 E-score
- AGATATCC — higher, 0.442 ± 0.0272 E-score
- CGATATTA — higher, 0.365 ± 0.045 E-score
- AGATATTA — within error, 0.234 ± 0.119 E-score
- CAATATCA — within error, 0.306 ± 0.111 E-score
- AGATATGA — within error, 0.291 ± 0.0439 E-score
- AAATATCC — within error, 0.271 ± 0.0279 E-score
- TGATAGCA — within error, 0.323 ± 0.0297 E-score
- ATCTGTCA — lower, 0.208 ± 0.00539 E-score
- ATCCCTTG — within error, 0.271 ± 0.0326 E-score
- GGATTCGA — lower, 0.212 ± 0.0426 E-score
- TATCCCAA — higher, 0.329 ± 0.0116 E-score
- CGTATTCA — lower, 0.265 ± 0.0108 E-score
- ATCTACCG — lower, 0.23245 ± 0.00017 E-score
- GATCTTCC — lower, 0.2463 ± 0.00105 E-score
- AGATATGC — higher, 0.353 ± 0.0369 E-score
- CGATATTC — within error, 0.317 ± 0.0233 E-score
- CGATATGC — higher, 0.428 ± 0.00624 E-score
- GGATAACC — within error, 0.297 ± 0.00525 E-score
- GGATAGCC — higher, 0.3501 ± 0.00233 E-score
- CGATATGA — within error, 0.311 ± 0.0729 E-score
- CAATATCC — higher, 0.37 ± 0.00402 E-score
- CGATAGCA — lower, 0.206 ± 0.0373 E-score
- CGATATCC — higher, 0.476 ± 0.0109 E-score
- GGATATCC — higher, 0.4671 ± 0.00165 E-score
- CGATATCG — higher, 0.439 ± 0.0105 E-score
- CGATAGCG — lower, 0.228 ± 0.0412 E-score
- AGTAATAT — within error, 0.236 ± 0.0691 E-score
- ATACGGGC — within error, 0.278 ± 0.0276 E-score
- TCGTCTCA — within error, 0.22 ± 0.0818 E-score
- GTATGAAC — lower, 0.208 ± 0.0436 E-score
- GTAACCCA — lower, 0.169 ± 0.0635 E-score
- ATCATGCG — lower, 0.24 ± 0.02 E-score
- ATATATGA — within error, 0.233 ± 0.0893 E-score
- ATCAGCCC — within error, 0.308 ± 0.0315 E-score
- ACACCCTG — higher, 0.321 ± 0.0135 E-score
- ATACCCTA — higher, 0.452 ± 0.00588 E-score
- ACACCCTA — within error, 0.31 ± 0.00433 E-score
- ACACCCTC — within error, 0.306 ± 0.00827 E-score
- ATACCCTC — higher, 0.441 ± 0.0106 E-score
- ATACCTTC — within error, 0.323 ± 0.0961 E-score
- ATACCCTG — higher, 0.439 ± 0.0103 E-score
- ATACTCTG — higher, 0.354 ± 0.0279 E-score
- ACCCCCTA — within error, 0.258 ± 0.0368 E-score
- CCATCTGA — lower, 0.259 ± 0.0253 E-score
- AGAAGTAT — within error, 0.297 ± 0.117 E-score
- CTTAACAC — lower, 0.151 ± 0.0479 E-score
- AGGTGAGA — lower, 0.159 ± 0.0138 E-score
- GGGTGAGA — lower, 0.172 ± 0.0545 E-score
- AGGTGATA — higher, 0.418 ± 0.0434 E-score
- GGGTGATA — higher, 0.4596 ± 0.00219 E-score
- GGGTGTTA — within error, 0.282 ± 0.0105 E-score
- AGGTGATC — higher, 0.359 ± 0.0112 E-score
- CGGTGATA — higher, 0.4094 ± 0.00389 E-score
- CGGTGAGA — lower, 0.253 ± 0.0378 E-score
- CGGTGATC — higher, 0.351 ± 0.0309 E-score
- GGGCTATA — lower, 0.2005 ± 0.00146 E-score
- ATCATGGC — lower, 0.209 ± 0.00482 E-score
- AGTTATCG — lower, 0.19 ± 0.0243 E-score
- AGAATCCC — lower, 0.175 ± 0.0139 E-score
- GTATAACA — lower, 0.238 ± 0.00858 E-score
- CGATAGGA — lower, 0.26 ± 0.0286 E-score
- GTATTGCA — lower, 0.169 ± 0.0405 E-score
- ATAGCACA — lower, 0.169 ± 0.00707 E-score
- GCTAATCC — lower, 0.208 ± 0.0144 E-score
- ATCAAGTA — lower, 0.234 ± 0.0311 E-score
- GGATACGA — higher, 0.36 ± 0.00395 E-score
- CGATACGC — higher, 0.434 ± 0.00646 E-score
- ATATACGG — within error, 0.305 ± 0.00579 E-score
- AGATACGA — within error, 0.279 ± 0.0423 E-score
- CGATACGA — higher, 0.39752 ± 0.00029 E-score
- AGATACGG — higher, 0.401 ± 0.00895 E-score
- AAATACGG — lower, 0.19 ± 0.0109 E-score
- AGATACGC — higher, 0.349 ± 0.00878 E-score
- CAATACGC — lower, 0.198 ± 0.00389 E-score
- ACTAATCT — lower, 0.192 ± 0.0141 E-score
- AAGGTGAT — lower, 0.1945 ± 0.00188 E-score
- AGCCGGTA — lower, 0.169 ± 0.00673 E-score
- CCGACCCA — lower, 0.155 ± 0.0833 E-score
- ATTAACAC — within error, 0.258 ± 0.0441 E-score
- ATTTAATA — lower, 0.164 ± 0.0598 E-score
- ATCTCCAC — lower, 0.204 ± 0.00599 E-score
- ATAGTACG — lower, 0.209 ± 0.0147 E-score
- ACACCGGC — within error, 0.28 ± 0.0468 E-score
- ATCAATCG — lower, 0.266 ± 0.0101 E-score
- ATATACCC — higher, 0.446 ± 0.0125 E-score
- ATATACCG — higher, 0.393 ± 0.00521 E-score
- CTATACCC — higher, 0.369 ± 0.00624 E-score
- ATATACTC — within error, 0.354 ± 0.0664 E-score
- ATATACCA — higher, 0.326 ± 0.0157 E-score
- ATATACTG — the same, 0.299 ± 0.0355 E-score
- ATAGCGGA — lower, 0.227 ± 0.0403 E-score
- CCCAAGCA — lower, 0.263 ± 0.00886 E-score
- GTAGGCCA — lower, 0.17 ± 0.0671 E-score
- CGAGGATA — higher, 0.384 ± 0.0112 E-score
- ATAGGATA — higher, 0.415 ± 0.0252 E-score
- CAAGGATA — higher, 0.342 ± 0.00822 E-score
- GGAGGATA — higher, 0.387 ± 0.0115 E-score
- ATAGGATC — higher, 0.367 ± 0.0232 E-score
- ACAGGATA — lower, 0.236 ± 0.0392 E-score
- CTAGGATA — higher, 0.356 ± 0.00923 E-score
- GTAGGATA — higher, 0.355 ± 0.00663 E-score
- CGAGGATC — higher, 0.333 ± 0.023 E-score
- GCAGGATA — within error, 0.329 ± 0.0306 E-score
- CCAGGATA — higher, 0.38 ± 0.00746 E-score
- AGAGGATA — higher, 0.326 ± 0.0175 E-score
